Screening data as filed in PubChem.
Pf growth 48h = inhibits P. falciparum growth in the first generation, 48 h | P. falciparum luciferase growth in erythrocytes, 48 h | Potency, µM (titrated, usually from 28.7 µM), for inactives: at the top dose activity change, negative = inhibition, most hits filed as inhibitors | hit rate 5.9% among 310,000; further: on the % scale 0 is the no-effect control and ±100 the full control effect
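Compounds are pin-transferred into medium, infected erythrocytes (2% hematocrit, 0.1% parasitemia final) are added, and plates sit one parasite generation at 37 C in 5% CO2. Detection reagent is then added and luminescence measured.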
Pf growth 96h = P. falciparum growth inhibition at 96 hour, primary screen for plastid delayed-death inhibitors; Potency, µM (top dose mostly 28.7 µM), for the others: at the highest dose activity change, negative = inhibition, usual class: inhibitors; P. falciparum luciferase reporter growth, 96 h; hit rate 6.9% among 320,000; further: on the % scale 0 is the no-effect control and ±100 the full control effect
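Plates of compound plus infected erythrocytes (2% hematocrit, 0.05% parasitemia final) incubate 96 hours, 37 C, 5% CO2. Detection reagent added; reduced luminescence from the parasites' luciferase reporter flags inhibition.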
Sm TGR inh = inhibitors of Schistosoma mansoni thioredoxin glutathione reductase; Q962Y6; purified TGR, DTNB reduction, TNB absorbance 405 nm; Potency, µM (series often up to 114 µM), inactives show at the top dose activity change, negative = inhibition, most hits filed as inhibitors; hit rate 3% among 360,000; AID 485364; further: on the % scale 0 is the no-effect control and ±100 the full control effect; nearly all actives have a fitted effect of over 60% in size
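Kinetic colorimetric format: TGR-catalysed, NADPH-driven DTNB reduction monitored via TNB absorbance. Enzyme dispensed at 20 nM; compound exposure 15 min at room temperature before reaction start.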
NS1 inh = blocks influenza NS1 protein function; Potency, µM (doses to about 46.1 µM), for the others: top-dose activity, positive = more growth; hit rate 0.4% among 270,000; AID 2326; calls by dose curve; further: actives are rising curves; nearly all actives have a fitted effect of over 50% in size
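OD600 was taken as the measure of yeast growth restored by compound in an NS1-expressing S. cerevisiae strain. Cells had been washed out of glucose medium and diluted 1:100 into galactose -URA medium, pH 6.0.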
AMA1-RON2 inh = inhibitors of Plasmodium falciparum AMA1-RON2 interaction. AlphaScreen AMA1-biotinylated RON2 peptide binding. Potency, µM (top dose mostly 58.2 µM), for the others: at the highest dose activity change, negative = inhibition, hits mostly inhibitors. hit rate 0.2% among 360,000. AID 720542;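 further: 0% = vehicle wells and -100% = peptide control; nearly all actives have a fitted effect of over 45% in size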
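AMA1 (3D7) with his tag at 25 nM final met compounds first, then biotinylated RON2 peptide at 25 nM; detection used donor plus acceptor beads, 10 µg/mL apiece, read by AlphaScreen after 30 min at room temperature.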
The depositor's hits bear a star; [ ] = dose if it differs, or a comment. Hits are enriched below; roughly 11% of the tested compounds scored in any of these assays. Unless noted, the call rests on the fitted dose curve; in most records, active means well fitted curve in the direction sought with a large enough effect; inconclusive means small, poorly fitted or top-dose-only effect, or another doubt; inactive means no such curve, though single readings can be large; an effect the other way counts as inactive or inconclusive. Potency means the concentration at half of the fitted maximal effect.

For COc1ccccc1N(C(C)=O)C1=C(Cl)C(=O)c2ccccc2C1=O the results were AMA1-RON2 inh 13µM*.
Cc1ccccc1-c1cc2c(nn1)-c1ccccc1C2=O was read as Pf growth 48h 4.1µM*, Sm TGR inh 40%, NS1 inh -120% and AMA1-RON2 inh -14%.
For CC1(C)CC(=O)C=C(NC2CCCCCC2)C1 the results were Pf growth 48h inconclusive, Pf growth 96h 12µM*, Sm TGR inh -13%, NS1 inh 4% and AMA1-RON2 inh 2%.
`CC(C)c1ccc(N2C(=O)CC(Sc3nc4ccccc4o3)C2=O)cc1` (centres undefined) gave Pf growth 48h 37%, Pf growth 96h inconclusive, Sm TGR inh inconclusive, NS1 inh -5% and AMA1-RON2 inh -6%.
Screening N#Cc1c(N)oc(-c2ccccc2)c1-c1ccccc1 returned Pf growth 48h inconclusive, Pf growth 96h 0%, Sm TGR inh 4%, NS1 inh -3% and AMA1-RON2 inh -1%.
For O=C(NCc1cc(C(F)(F)F)cc(C(F)(F)F)c1)C1CC(c2cccc([N+](=O)[O-])c2)=NO1 (centres undefined) the results were Pf growth 48h -2%, Pf growth 96h inconclusive, Sm TGR inh 8%, NS1 inh -9% and AMA1-RON2 inh 12%.
Cc1ccc(CN2CCC(CNC(=O)c3cnn(-c4ccccc4)c3C3CCN(C(=O)OC(C)(C)C)CC3)CC2)cc1 was read as Sm TGR inh -6%.
O=C(CCC1COc2ccccc2O1)NCc1ccco1 (centres undefined) was read as Pf growth 48h 5%, Pf growth 96h 45%, Sm TGR inh 40µM*, NS1 inh 2% and AMA1-RON2 inh 1%.
BrC(/C=C\c1ccccc1)=N/Nc1nc(N2CCOCC2)nc(N2CCOCC2)n1 was read as Pf growth 48h inconclusive, Pf growth 96h inconclusive, NS1 inh -6% and AMA1-RON2 inh 10%.
`COCCN1C=C(C(=O)OC)C(c2cc(Br)c(OC)c(OC)c2)C(C(=O)OC)=C1` gave Pf growth 48h 3.3µM*, Pf growth 96h 4%, Sm TGR inh 1%, NS1 inh -11% and AMA1-RON2 inh 31%.
For COc1ccc(CC(=O)NNC(=O)CCc2ccccc2)cc1OC the results were Pf growth 48h 51%, Pf growth 96h 13µM*, Sm TGR inh 6% and AMA1-RON2 inh 41%.
CCOC(=O)CCc1c(C)c2ccc(OC3CCCCC3=O)cc2oc1=O (centres undefined) was read as Pf growth 48h inconclusive, Pf growth 96h -22%, Sm TGR inh 8%, NS1 inh -1% and AMA1-RON2 inh -1%.
`COc1cc(/C=N\Nc2nc3ccccc3o2)cc(OC)c1OC` gave Pf growth 48h 42%, Pf growth 96h 19%, Sm TGR inh -7%, NS1 inh 3% and AMA1-RON2 inh 10%.
CCC(=O)Nc1nc(C)c(C(=O)NC2CCCCC2)s1 was read as Pf growth 48h 3.7µM*, Pf growth 96h inconclusive, Sm TGR inh -2%, NS1 inh -11% and AMA1-RON2 inh 0%.
O=C(NCC1CCCO1)NC1(C(F)(F)F)Oc2ccccc2O1 (centres undefined) was read as Pf growth 48h -14%, Pf growth 96h 43%, Sm TGR inh inconclusive, NS1 inh -3% and AMA1-RON2 inh -6%.
`CN(C)S(=O)(=O)c1ccc(NCC2COc3ccccc3O2)c([N+](=O)[O-])c1` (centres undefined) gave Pf growth 48h -9%, Pf growth 96h 13µM*, Sm TGR inh -8%, NS1 inh 24% and AMA1-RON2 inh -25%.
Screening CC(=O)N1N=C(c2ccccc2)OC1c1ccc([N+](=O)[O-])s1 (centres undefined) returned Pf growth 48h -4%, Pf growth 96h inconclusive, Sm TGR inh 32µM* and AMA1-RON2 inh 8%.
`COc1ccc(N2CCN(C(=O)COC(=O)c3cc(S(=O)(=O)N(C)C)ccc3N3CCCC3)CC2)cc1` gave Pf growth 48h 10µM*, Pf growth 96h inconclusive, Sm TGR inh 6% and AMA1-RON2 inh -10%.
Cc1ccc(-c2cc(C(=O)N/N=C/c3ccoc3)c3ccccc3n2)cc1 was read as Pf growth 48h -1%, Pf growth 96h 9.3µM*, Sm TGR inh -17%, NS1 inh 4% and AMA1-RON2 inh 37%.
CC(=O)Nc1ccc(NC(=O)C(C)OC(=O)[C@@H]2CCCN2C(=O)c2cccs2)cc1 (some centres undefined) was read as AMA1-RON2 inh -3%.
Screening O=C(CCCC(=O)OCC(=O)c1ccc(Cl)cc1)NC1CCCCC1 returned Pf growth 48h 23%, Pf growth 96h 12µM*, Sm TGR inh 5%, NS1 inh -7% and AMA1-RON2 inh 0%.
O=C(CC1C(=O)CCCC1=O)c1ccccc1 was read as Pf growth 48h 14%, Pf growth 96h -7%, Sm TGR inh 40µM* and AMA1-RON2 inh 7%.
For O=C(COC(=O)c1ccc([N+](=O)[O-])o1)Nc1cccc(S(=O)(=O)N2CCCCC2)c1 the results were Pf growth 48h -14%, Pf growth 96h -1%, Sm TGR inh inconclusive and AMA1-RON2 inh -4%.
Screening CCN(CC)CCNC(=S)Nc1ccc2nc(N3CCN(CC)CC3)cc(C)c2c1 returned Pf growth 48h 12µM*, Pf growth 96h -16%, Sm TGR inh -12%, NS1 inh -2% and AMA1-RON2 inh -2%.
Screening CCN(CC)c1ncccc1C(=O)NCc1cccs1 returned Pf growth 48h -22%, Pf growth 96h -8%, Sm TGR inh -19%, NS1 inh -4% and AMA1-RON2 inh -6%.
COc1ccc(Nc2nc3ccc(Cl)cc3nc2-n2nc(C)cc2C)cc1 was read as Sm TGR inh 7%.
For Clc1ccccc1-c1nc2ccccc2c2nc3ccccc3n12 the results were Pf growth 48h -56%, Pf growth 96h -5%, Sm TGR inh -4%, NS1 inh -5% and AMA1-RON2 inh -1%.
Screening COc1ccc(O)c(C(=O)c2cnn(S(=O)(=O)c3ccc(C)cc3)c2)c1 returned Pf growth 48h 2%, Pf growth 96h -28%, Sm TGR inh 35µM* and AMA1-RON2 inh -3%.
Screening CCCCN1C(N)=NC[C@H]1Cc1ccc(O)cc1 returned Pf growth 48h 9.3µM*, Pf growth 96h 4.7µM*, Sm TGR inh 13%, NS1 inh 2% and AMA1-RON2 inh 2%.
